Results taken from the OligoGym collection.

Molecular target: DENND3
Assay: pooled miR-30 sensor sort-seq; sequence = guide strand
Conditions: shRNA
Also: reference of the scale not given here.

| Sequence | sensor-assay potency score (higher = more potent) |
| --- | --- |
| TAGATGACGGAGTCTTCCGAGC | -1.16 |
| TATTTATCAGAACTAAACCGTC | -0.811 |
| TTGAACACGGTCACCTTGCCTT | -0.0431 |
| TTATCGTCCGTGGACTTGGAGT | -1.3 |
| TTGTAGAAATCTTTGAATGTTT | -1.03 |
| TTCCACACCAGCACCATGCCGT | -0.0924 |
| TAAATGATTCTTTACATCCCTG | -0.0961 |
| TTGGACTTAGAAGCATTCCATT | -1.49 |
| TATCAGAACTAAACCGTCGGCT | 0.0696 |
| TTATCAGAACTAAACCGTCGGC | -0.359 |
| TAGAGCAGCACGTCCACCGCTT | 0.371 |
| TTGATGATGTAGATGACGGAGT | -0.511 |

Molecular target: DEXI
Assay: as above
Conditions: shRNA

| Sequence | sensor-assay potency score (higher = more potent) |
| --- | --- |
| TAAACATCCATCGCAGCTGCAA | -0.291 |
| TCAAACAGGAACCTCTCTGTTG | -0.754 |
| ATGTACTCCATGAGGAAGGCGT | -1.19 |
| TAGTACAGGATCAGCACATTGA | -0.394 |
| AATCTCTCTTCCACTCTCCTGG | -0.0495 |
| TAACGTGGCACTCACCAGCATG | -1.35 |
| TCAAAGACGTCGAGCTCCGAGT | -0.796 |
| TTAAGTAGGCACAACACTCATA | -0.271 |
